# PAFAH2 inh = PAFAH2 (human) inhibition; recombinant PAFAH2, FP-rhodamine activity probe, fluorescence polarization; inhibition, % at 3.39 µM; 340,000 tested, 0.99% active;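 active means inhibition above the mean over all tested compounds plus 3 SD, cut at about 30% in these data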;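 further: inhibitors block probe labeling of enzyme so polarization drops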
# PAFAH1B2 inh = PAFAH1B2 (human) inhibition. P68402. recombinant PAFAH1B2, FP-rhodamine activity probe, fluorescence polarization. inhibition, % at 3.39 µM. 340,000 tested, 1.2% active;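 active means inhibition above the mean of all tested compounds plus 3 SD, cut at about 24% in these data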
# pPAFAH inh = pPAFAH (human) enzyme inhibition; Q13093; recombinant pPAFAH, FP-rhodamine probe fluorescence polarization; inhibition, % at 3.39 µM; 330,000 tested, 1.5% active;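 active means inhibition above the mean inhibition across the screen plus 3 SD, cut at about 25% in these data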;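 further: inhibitors block binding of the rhodamine activity-based probe so polarization drops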
# PAFAH1B3 inh = inhibitors of human PAFAH1B3; 340,000 tested, 0.28% active; AID 492972; recombinant PAFAH1B3, FP-rhodamine probe, fluorescence polarization; inhibition, % at 3.39 µM; Q15102;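 active means inhibition above the screen-wide average of all tested compounds plus 3 SD, cut at about 25% in these data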
# Target sequence (Q15102 whole entry, looked up): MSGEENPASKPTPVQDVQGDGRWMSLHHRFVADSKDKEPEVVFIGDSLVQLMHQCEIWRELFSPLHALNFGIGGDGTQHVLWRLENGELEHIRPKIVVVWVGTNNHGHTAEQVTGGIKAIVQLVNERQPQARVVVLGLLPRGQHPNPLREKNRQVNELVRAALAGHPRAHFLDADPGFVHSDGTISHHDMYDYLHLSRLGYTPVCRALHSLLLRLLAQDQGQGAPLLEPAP
# PP1 counter = PP1-alpha (human) inhibition in PP5 counter-screen. inhibition, % at 6.7 µM. P62136. AID 2235. purified PP1alpha, OMFP fluorescence. 320,000 tested, 0.9% active;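 active means inhibition above the mean inhibition of all tested compounds plus 3 SD, computed separately for each screening campaign, cut at about 15% in these data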
# PP5 primary = inhibitors of human protein phosphatase 5 (PP5); P53041; purified PP5c, OMFP substrate fluorescence; inhibition, % at 6.7 µM; 320,000 tested, 0.18% active; AID 1987;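 active means inhibition above the campaign's mean inhibition across all tested compounds plus 3 SD, cut at about 9.5% in these data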
# PAFAH1B3 conf FP = confirmation of human PAFAH1B3 inhibitors; shares compounds with PAFAH1B3 inh; recombinant PAFAH1B3, FP-Rh activity-based probe, fluorescence polarization; inhibition, % at 3.39 µM; 390 tested, 30% active;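 active means average inhibition over triplicate runs above the hit cutoff set in the earlier primary screen, cut at about 25% in these data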
# Numbers stand for hits; 0 = inactive; - = no result shown. This is a sample that favours compounds with a hit; in the whole collection about 3.4% have one here.
SMILES,PAFAH2 inh,PAFAH1B2 inh,pPAFAH inh,PAFAH1B3 inh,PP1 counter,PP5 primary,PAFAH1B3 conf FP
CC(=O)N(/N=C1\Sc2ccccc2C1=O)c1cccc(C)c1,0,0,0,42.1,0,0,53.6
Cc1ccc(/C=C2\Oc3c(ccc(O)c3CN3CCN(C)CC3)C2=O)cc1,0,0,0,0,0,0,-
COc1ccc(Cn2c(O)c(/C=N/NC(=O)c3cccnc3)c3ccccc3c2=O)cc1,0,0,-,26,-,-,0
O=C(NCc1ccc2c(c1)OCO2)c1ccc(COc2cc(Cl)ccc2Cl)o1,0,0,0,0,0,0,-
O=C(COc1ccccc1Cl)Nc1nc(-c2ccncc2)cs1,0,0,0,0,-,-,-
O=c1cc(CCl)nc2sc3ccccc3n12,0,0,0,59.6,0,0,72.7
COc1ccc(C(=O)c2c(C(F)(F)F)oc3c2C(=O)c2ccccc2C3=O)cc1,0,0,0,27,0,0,0
COc1cc(C(=O)OCC(=O)NC2CC2)cc(OC)c1OC,0,0,0,0,0,0,-
CC(=O)c1ccc(NC(=O)CNC2CCCCC2)cc1,0,0,0,30.5,0,0,0
N#Cc1c(N)nc2c(c1N)CC(=O)N2c1ccccc1-c1ccccc1,0,0,0,0,0,0,-
Cc1cc(C(=O)N/N=C/c2cc(N=Nc3ccccc3)ccc2O)n[nH]1,0,0,0,28.6,15.5,0,0
O=C(CCl)Nc1c(C(=O)Nc2ccc3c(c2)OCCO3)oc2ccccc12,0,0,0,26,0,0,30
CC(=O)SCCC(=O)Nc1ccccc1,0,0,0,26,0,0,0
COc1ccc(C(=O)NC2CC2)cc1OC1CCN(Cc2cc(C)c(C)cc2C)CC1,0,0,0,0,0,0,-
CC1=CC(C)(C)NC(=S)N1c1cccc2cc(S(=O)(=O)O)ccc12,0,0,0,29,0,0,0
CC(C)(C)c1ccc(NC(=O)COC(=O)c2ccc([N+](=O)[O-])s2)cc1,0,0,0,38.1,0,0,0
O=c1cc(-c2ccc(O)c(O)c2)oc2c(C3O[C@H](CO)[C@@H](O)[C@H](O)[C@H]3O)c(O)cc(O)c12 (stereo partly specified),0,0,0,30.1,0,0,0
COc1cc(C(=O)N/N=C/c2ccc3c(c2)c2ccccc2n3C)ccc1O,0,0,-,40.9,-,-,0
Cc1ccc(S(=O)(=O)CCC(=O)OCC(=O)Nc2ccc(N3CCOCC3)cc2)cc1,0,0,0,0,0,0,-
CN(C)CCCNc1cc(O)c2ncccc2c1,0,0,0,29.4,-,-,0
CCOC(=O)CCCC(=O)N1CCOCCOCCOCC1,0,0,0,0,0,0,-
CCOC(=O)c1c2c(n(C)c1C)C(=O)C(=O)c1ccc(Br)cc1-2,0,0,0,36,0,0,0
Nc1ccc(-c2nc3ccc(N)cc3[nH]2)cc1,0,0,0,0,0,0,-
O=Nc1c(O)[nH]c2ccc(Cl)cc12,0,0,0,25.5,0,0,33.8
CCCCNC(=O)C(=O)Nc1cc2c3c(c1)CCC(=O)N3CCC2,0,0,0,0,0,0,-
Nc1cc(C(=O)OCC(=O)NNC(=O)c2cccs2)ccc1Cl,0,0,0,0,0,0,-
NS(=O)(=O)c1ccc(-c2ccc(/C=C3\NC(=S)NC3=O)o2)cc1,0,0,0,34,0,0,0
Cc1nc(C)c(NC(=O)N2CCc3ccccc32)cc1NC(=O)N1CCc2ccccc21,0,0,0,0,0,0,-
S=c1[nH]nc(COc2ccccc2)n1/N=C/c1ccccc1Br,0,0,0,0,0,0,-
